Experimental data published in PubChem BioAssay AID1835 (Johns Hopkins Ion Channel Center, 2009).
Screen size: about 2,400 compounds; about 750 (31%) were called active.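 Rule for the calls: active = median signal gain over dofetilide-blocked control wells reaching their mean plus 3 SD, so readout 1 at least 0; inactive = the rest.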 The list shows a part of the results.

What follows are compounds tested against Voltage-gated inwardly rectifying potassium channel KCNH2 (Homo sapiens) (UniProt Q12809) (assay: hERG protection against dofetilide inhibition, confirmation, cell-based, thallium flux, duplicate retest, dofetilide IC70 (AID 1835)). Conditions: hERG cell line, FluxOR thallium flux, dofetilide-blocked; at 10 µM; hits give high values.
Sequence of Voltage-gated inwardly rectifying potassium channel KCNH2 (Homo sapiens) (Q12809 whole entry, looked up): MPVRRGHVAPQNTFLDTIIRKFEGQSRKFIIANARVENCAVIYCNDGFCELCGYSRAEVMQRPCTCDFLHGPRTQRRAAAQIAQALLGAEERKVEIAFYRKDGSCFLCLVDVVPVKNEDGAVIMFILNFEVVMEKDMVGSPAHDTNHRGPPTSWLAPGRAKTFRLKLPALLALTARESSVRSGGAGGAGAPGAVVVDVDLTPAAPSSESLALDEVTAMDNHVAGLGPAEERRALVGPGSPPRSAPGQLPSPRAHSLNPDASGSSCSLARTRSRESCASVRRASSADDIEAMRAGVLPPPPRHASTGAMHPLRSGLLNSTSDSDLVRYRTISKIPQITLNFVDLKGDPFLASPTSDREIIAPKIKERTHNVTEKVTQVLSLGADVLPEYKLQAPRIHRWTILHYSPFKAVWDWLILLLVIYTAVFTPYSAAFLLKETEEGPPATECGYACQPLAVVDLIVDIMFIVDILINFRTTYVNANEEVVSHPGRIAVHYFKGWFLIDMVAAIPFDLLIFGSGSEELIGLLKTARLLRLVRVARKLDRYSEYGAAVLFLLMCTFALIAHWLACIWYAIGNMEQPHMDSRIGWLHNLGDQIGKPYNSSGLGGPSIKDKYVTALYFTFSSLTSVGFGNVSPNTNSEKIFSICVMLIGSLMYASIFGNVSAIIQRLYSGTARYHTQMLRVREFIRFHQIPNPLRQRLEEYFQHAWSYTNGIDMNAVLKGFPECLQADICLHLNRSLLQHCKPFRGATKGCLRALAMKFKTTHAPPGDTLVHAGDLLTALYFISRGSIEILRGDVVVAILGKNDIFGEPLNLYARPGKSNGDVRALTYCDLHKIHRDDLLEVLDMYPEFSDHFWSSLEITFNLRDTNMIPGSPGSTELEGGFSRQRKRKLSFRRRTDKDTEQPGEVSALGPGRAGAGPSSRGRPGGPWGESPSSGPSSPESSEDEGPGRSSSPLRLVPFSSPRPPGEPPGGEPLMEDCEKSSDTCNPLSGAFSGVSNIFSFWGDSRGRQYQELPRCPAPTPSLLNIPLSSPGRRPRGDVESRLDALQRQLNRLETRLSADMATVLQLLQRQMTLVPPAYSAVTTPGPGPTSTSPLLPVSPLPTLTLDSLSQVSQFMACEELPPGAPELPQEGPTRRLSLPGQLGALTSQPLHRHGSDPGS
With `Cc1cc(C(=O)NP(=O)(N2CCOCC2)N2CCOCC2)c(C)n1-c1ccc(Br)cc1` the activity increase over dofetilide control, less the hit threshold was -13% (inactive). For `COC(=O)c1sc(NC(=S)NC(=O)c2ccccc2F)nc1C`, the activity increase over dofetilide control, less the hit threshold was -3% (inactive). `Cc1ccc(/C(O)=C/C(=O)C(=O)NC23CC4CC(CC(C4)C2)C3)cc1` was tested, and the activity increase over dofetilide control, less the hit threshold was 10% (active). In the case of `S=C(N/N=C/c1ccc(Cl)cc1)N1CCOCC1`, the activity increase over dofetilide control, less the hit threshold is reported as -47% (inactive). For `Cc1c(OC(C(=O)O)c2ccccc2)ccc2c(-c3ccccc3)cc(=O)oc12` (centres undefined), the activity increase over dofetilide control, less the hit threshold was -3% (inactive). With `CNC(=O)CSc1nnc(-c2ccco2)n1-c1ccccc1` the activity increase over dofetilide control, less the hit threshold was -14% (inactive). In the case of `O=C(O)c1cccc(C(=O)Nc2cccc(NC(=O)C3CCCO3)c2)c1` (centres undefined), the activity increase over dofetilide control, less the hit threshold is reported as -14% (inactive). `Cc1ccc(NC(=O)CN2C(=O)N/C(=C/c3ccccc3OCc3cccc(C(=O)O)c3)C2=O)cc1` was tested, and the activity increase over dofetilide control, less the hit threshold was -16% (inactive). For `CC(=O)Nc1ccc(NC(=O)CSc2ncc(C(=O)Nc3ccc(Cl)cc3)c(=O)n2C)cc1`, the activity increase over dofetilide control, less the hit threshold was -4% (inactive). In the case of `Cc1[nH]c(=O)[nH]c(=O)c1S(=O)(=O)N1CCC(C(=O)NC(C)c2ccccc2)CC1` (centres undefined), the activity increase over dofetilide control, less the hit threshold is reported as -4% (inactive). For `C=CCN(c1ccc(Cl)cc1)S(=O)(=O)c1cccc(C(=O)O)c1`, the activity increase over dofetilide control, less the hit threshold was 6% (active). With `O=C(Nc1ccccc1)O/N=C/c1ccncc1` the activity increase over dofetilide control, less the hit threshold was -7% (inactive). `Cc1ccccc1NC(=O)CSc1ccsc1[N+](=O)[O-]` was tested, and the activity increase over dofetilide control, less the hit threshold was -6% (inactive). With `C/C(=C\C(=O)c1ccncc1)Nc1ccccc1O` the activity increase over dofetilide control, less the hit threshold was -7% (inactive). `Cc1ccc(C)c(NC(=O)CCN2C(=O)[C@@H]3Cc4ccccc4CN3C2=O)c1` was tested, and the activity increase over dofetilide control, less the hit threshold was -17% (inactive). `COC(=O)c1cc(-c2ccc(C)cc2)n[nH]1` was tested, and the activity increase over dofetilide control, less the hit threshold was -17% (inactive). In the case of `CCOCCCNC(=O)C(NC(=O)Cc1cccs1)c1ccc(C)cc1` (centres undefined), the activity increase over dofetilide control, less the hit threshold is reported as -21% (inactive). For `O=c1c2ccc(Cl)cc2[nH]c(=S)n1CCC1=CCCCC1`, the activity increase over dofetilide control, less the hit threshold was 42% (active). In the case of `Cc1ccc(C(=O)NC2CCC(C)CC2)o1` (centres undefined), the activity increase over dofetilide control, less the hit threshold is reported as -23% (inactive). For `Cc1c(C)n(CCN(C)C)c2ccc(C(=O)OCCN(C)C)cc12`, the activity increase over dofetilide control, less the hit threshold was -7% (inactive). For `Clc1ccc(Cc2ccccc2)nn1`, the activity increase over dofetilide control, less the hit threshold was -10% (inactive). In the case of `N#Cc1ccc(-c2nc3cc(Cl)ccc3c(=O)n2O)cc1`, the activity increase over dofetilide control, less the hit threshold is reported as -4% (inactive). With `COc1ccccc1NC(=O)C(=O)NNC(=O)COc1ccc2ccccc2c1` the activity increase over dofetilide control, less the hit threshold was 94% (active). In the case of `CC12CCC(C/C1=N\N=C1\NC(=O)/C(=C\c3ccc(Cl)cc3)S1)C2(C)C` (centres undefined), the activity increase over dofetilide control, less the hit threshold is reported as -3% (inactive). `Cc1ccc(C(=O)NC(=S)N(C)C2CCCCC2)cc1Br` was tested, and the activity increase over dofetilide control, less the hit threshold was -5% (inactive). With `CC(=O)Nc1ccc2nc(NC(=O)c3ccc([N+](=O)[O-])o3)sc2c1` the activity increase over dofetilide control, less the hit threshold was 5% (active). For `COc1ccc(CC(=O)Nc2ccc(-c3noc(-c4ccccc4OC)n3)cc2)cc1`, the activity increase over dofetilide control, less the hit threshold was -18% (inactive). `Cc1ccccc1OCC(=O)NNC(=O)c1ccc2c(=O)n3c(nc2c1)CCC3` was tested, and the activity increase over dofetilide control, less the hit threshold was -21% (inactive). `COc1ccc(-c2cc(C(=O)N3CCCC3)no2)cc1` was tested, and the activity increase over dofetilide control, less the hit threshold was -4% (inactive). In the case of `O=C(c1ccccc1)N1CCc2ccccc21`, the activity increase over dofetilide control, less the hit threshold is reported as -6% (inactive). With `Cc1nn(-c2ccccc2)c(N2CCCC2)c1/C=N/O` the activity increase over dofetilide control, less the hit threshold was -16% (inactive). In the case of `c1ccc(SSc2ccccn2)nc1`, the activity increase over dofetilide control, less the hit threshold is reported as -21% (inactive). `CC1(C)CC2CC(C)(CN2C(=S)NC(=O)c2ccccc2Cl)C1` (centres undefined) was tested, and the activity increase over dofetilide control, less the hit threshold was 28% (active). With `CCOC(=O)N1CCN(C(=O)CSc2nnc(-c3ccccc3OC)o2)CC1` the activity increase over dofetilide control, less the hit threshold was -8% (inactive). `N=C1S/C(=C\c2ccc(-c3cccc(Cl)c3)o2)C(=O)N1c1nccs1` was tested, and the activity increase over dofetilide control, less the hit threshold was 50% (active). For `COC(=O)c1ccccc1NC(=O)C1CCCN(S(C)(=O)=O)C1` (centres undefined), the activity increase over dofetilide control, less the hit threshold was -17% (inactive). For `CC(C)NC(=S)NNc1nc2ccccc2s1`, the activity increase over dofetilide control, less the hit threshold was -9% (inactive). In the case of `O=C(N/N=C/c1ccccn1)c1sc2ccccc2c1Cl`, the activity increase over dofetilide control, less the hit threshold is reported as -27% (inactive). With `CCOc1ccc(NC(=S)NC(=O)c2ccco2)cc1` the activity increase over dofetilide control, less the hit threshold was 10% (active). `COc1ccc(NC(=O)C(=O)NNC(=O)c2cccs2)c(OC)c1` was tested, and the activity increase over dofetilide control, less the hit threshold was 28% (active). For `COC(=O)c1ccc(Oc2ccc(S(=O)(=O)N3CCCCC3)cc2N)cc1`, the activity increase over dofetilide control, less the hit threshold was -12% (inactive). In the case of `Cc1cc(C)c(Cn2c3ccccc3c3cnn(CC(=O)NCc4ccccn4)c(=O)c32)c(C)c1`, the activity increase over dofetilide control, less the hit threshold is reported as -4% (inactive). In the case of `Cc1ccc(C(C)C)c(OCc2n[nH]c(=S)o2)c1`, the activity increase over dofetilide control, less the hit threshold is reported as -4% (inactive). With `COc1cccc(C(=O)NNC(=O)C(=O)Nc2cccc(Cl)c2C)c1` the activity increase over dofetilide control, less the hit threshold was 50% (active). In the case of `CC1CCc2c(sc(NS(=O)(=O)c3ccccc3)c2C(=O)OC(C)C)C1` (centres undefined), the activity increase over dofetilide control, less the hit threshold is reported as 7% (active). In the case of `O=C1N(CN2CCN(Cc3ccccc3)CC2)c2ccccc2C12OCCCO2`, the activity increase over dofetilide control, less the hit threshold is reported as -4% (inactive). For `COc1cccc(OC)c1OCCOCCN1CCN(C)CC1`, the activity increase over dofetilide control, less the hit threshold was -17% (inactive). For `CC(C)C(=O)N(c1ccc(F)cc1)C1C=CS(=O)(=O)C1` (centres undefined), the activity increase over dofetilide control, less the hit threshold was -20% (inactive). For `C/C(CC(=O)Nc1ccccn1)=N\NC(=O)C(=O)Nc1cccc(Cl)c1C`, the activity increase over dofetilide control, less the hit threshold was -6% (inactive). For `CC(/C=C1\SC(=S)N(NS(=O)(=O)c2ccc(C)cc2)C1=O)=C\c1ccccc1`, the activity increase over dofetilide control, less the hit threshold was 7% (active). For `O=c1cc(-c2ccccc2)cc(-c2ccccc2)n1O`, the activity increase over dofetilide control, less the hit threshold was 22% (active). `Cc1ccc(NC(=S)NC(=O)c2sc3ccccc3c2Cl)c(C(=O)O)c1` was tested, and the activity increase over dofetilide control, less the hit threshold was -1% (inactive). For `CC1CC(OCC(O)C[N+]2(C)CCOCC2)CC(C)(C)C1` (centres undefined), the activity increase over dofetilide control, less the hit threshold was -13% (inactive). For `C/C(=N\NC(N)=S)c1cccnc1`, the activity increase over dofetilide control, less the hit threshold was -8% (inactive). With `O=c1oc2cc(OCCO)ccc2c2c1CCCC2` the activity increase over dofetilide control, less the hit threshold was -8% (inactive). In the case of `CCc1nnc(NC(=O)COc2ccc([N+](=O)[O-])cc2)s1`, the activity increase over dofetilide control, less the hit threshold is reported as -11% (inactive). For `Oc1c(N=NC(=S)Nc2ccccc2F)c2ccccc2n1Cc1ccccc1F`, the activity increase over dofetilide control, less the hit threshold was 19% (active). For `O=c1c2ccccc2nc(-c2ccccc2)n1O`, the activity increase over dofetilide control, less the hit threshold was -7% (inactive). In the case of `C=CCN(CC=C)C(=S)NC(=O)Cc1cccc2ccccc12`, the activity increase over dofetilide control, less the hit threshold is reported as 17% (active). With `CCCCc1c(C)[nH]c(C(=O)OCC)c1C` the activity increase over dofetilide control, less the hit threshold was -14% (inactive). In the case of `CCOc1cc(C(=O)NC)cc(OCC)c1OCC`, the activity increase over dofetilide control, less the hit threshold is reported as -13% (inactive). For `CC(C)C(=O)Nc1cccc(C(=O)Nc2ccccc2C(=O)O)c1`, the activity increase over dofetilide control, less the hit threshold was -7% (inactive). `O=C(NC(=S)Nc1ncc(Br)cc1Br)c1ccccc1` was tested, and the activity increase over dofetilide control, less the hit threshold was 11% (active). `O=C(CSc1nc2ccccc2o1)NCc1n[nH]c(=O)c2ccccc12` was tested, and the activity increase over dofetilide control, less the hit threshold was -4% (inactive). With `O=C(NC(=S)NCc1ccccc1)c1ccc(Br)o1` the activity increase over dofetilide control, less the hit threshold was 91% (active). `Cc1nn(C)c(C(=O)NC(=S)Nc2ccccc2Br)c1Cl` was tested, and the activity increase over dofetilide control, less the hit threshold was 27% (active). `COCCNC(=O)C1CCN(S(=O)(=O)N2CCC3(CC2)OCCO3)CC1` was tested, and the activity increase over dofetilide control, less the hit threshold was -21% (inactive). With `CC(C)Nc1nc(SCC(N)=O)nc(N2CCOCC2)n1` the activity increase over dofetilide control, less the hit threshold was -12% (inactive). In the case of `O=C(CSc1nc2cc(Cl)ccc2s1)c1cc2ccccc2o1`, the activity increase over dofetilide control, less the hit threshold is reported as 2% (active).
